DT40 TDP1 no CPT – qHTS for Inhibitors of human tyrosyl-DNA phosphodiesterase 1 (TDP1): qHTS in cells in absence of CPT; 420,000 compounds, 15% hits; Potency, µM (doses to about 46.2 µM), most hits filed as inhibitors; AID 686978, 2013; DT40 Tdp1-/- hTDP1 cells, no CPT, ATP luminescence, 48 h; note: nearly all actives have a fitted effect of over 55% in size
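Growth kinetics read by CellTiter-Glo luminescence after ≥48 hr at 37 °C. Cells: DT40 Tdp1-/- stably carrying human TDP1, 400 per well, compound exposure in the absence of CPT (DMSO vehicle).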
TDP1 cell CPT – DT40-hTDP1 cell growth loss with CPT. chicken DT40 Tdp1-/-;hTDP1 cells + 20 nM CPT, ATP luminescence, 48 h. Potency, µM (titrated, usually from 46.2 µM), hits mostly inhibitors. 420,000 compounds, 12% hits. AID 686979; note: nearly all actives have a fitted effect of over 55% in size
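Chicken DT40 Tdp1-/- cells complemented with human TDP1, 400 cells/well, exposed to compounds plus 20 nM camptothecin for at least 48 h at 37 C; viability read as ATP content by CellTiter-Glo luminescence.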
IL1B secr inh – inhibitors of inflammasome signaling (IL-1 beta secretion); 360,000 compounds, 4.7% hits; activity change, % at 57.5 µM; THP-1 LPS/ATP IL-1B secretion, AlphaLISA, 16 h; active compounds read low; in the data active = activity change below about -50%; inconclusive = mostly about -30% to -49%
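THP-1 cells pretreated 1 hr with compounds (up to 57.5 uM final), then stimulated with LPS (250 ng/mL final) plus ATP (1.25 mM final); secreted IL-1B measured by AlphaLISA after 16 hr, decreased signal indicating inhibition.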
HT1080-NT tox – kills 2HG-producing HT-1080-NT fibrosarcoma cells. AID 686970. 360,000 compounds, 1.6% hits. HT-1080-NT fibrosarcoma viability, CellTiter-Glo ATP luminescence, 48 h. Potency, µM (highest dose often 46.1 µM), hits mostly cytotoxic;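 note: NT is the 2HG producing partner of a matched IDH1 knockdown line; nearly all actives have a fitted effect of over 55% in size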
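HT-1080-NT fibrosarcoma cells (2HG-overproducing), 750 cells/well in RPMI with 5% FBS, dosed after 2 h and incubated 48 h at 37C. CellTiter-Glo luminescence normalized to DMSO and no-cell wells; concentration-response curves fitted and classed.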
ELG1 DNA repair – inhibitors of ELG1-dependent DNA repair in HEK293T cells. Potency, µM (series often up to 46.1 µM), actives largely listed as inhibitors. HEK293T ELG1-luciferase reporter, luminescence, 16 h; DNA damage induced by 5-fluorouridine. AID 504467. 330,000 compounds, 2.3% hits; note: nearly all actives have a fitted effect of over 55% in size
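DMSO vehicle served as the neutral condition. Each well held 2,000 cells given 5-fluorouridine plus compound; after 16 hr at 37 °C/5% CO2, ONE-Glo was added and luciferase measured 30 min later.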
HT1080 IDH1KD tx – HT-1080 IDH1 knockdown cell toxicity (counter line) | HT-1080 IDH1 knockdown viability, ATP luminescence, 48 h | 360,000 compounds, 2% hits | Potency, µM (highest dose often 46.1 µM), hits mostly cytotoxic | AID 686971
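Assay cells: HT-1080 with IDH1 knockdown, 750 per well, RPMI/5% FBS. Exposure: 48 h at 37 °C following 2 h pre-incubation. Read: CellTiter-Glo luminescence; fitted concentration-response, curve class assigned.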
A number is an active result; . = inactive; ? = inconclusive; / = no result given; [ ] = remark or other dose. This is a sample that favours compounds with a hit; in the whole collection about 19% have one here. Unless noted, calls come from the whole dose curve; as a rule, active = well fitted curve in the direction sought with a large enough effect; inconclusive = small, poorly fitted or top-dose-only effect, or another doubt; inactive = no such curve, though single readings can be large; an effect the other way counts as inactive or inconclusive.

SMILES	DT40 TDP1 no CPT	TDP1 cell CPT	IL1B secr inh	HT1080-NT tox	ELG1 DNA repair	HT1080 IDH1KD tx
COCCNC(=O)c1cc(-c2ccc(-c3ccccc3)cc2)nc2ccccc12	5.2µM	12µM	-66	?	.	?
CN1C(=O)C2(C(C#N)=C(N)N(c3cc(Cl)cc(Cl)c3)C3=C2C(=O)CC(C)(C)C3)c2ccccc21 (centres undefined)	?	21µM	.	.	/	.
CCCn1c(C)nc2c(c1=O)c1nc3ccccc3nc1n2CCC1=CCCCC1	?	?	?	.	.	.
S=c1[nH]cnc2scc(-c3ccc(Br)cc3)c12	5.8µM	?	.	20.6µM	?	13µM
Cc1ccc(-c2nc3ccc(Br)cn3c2Cc2cccc(Cl)c2)cc1	9.2µM	14.6µM	.	?	/	?
COc1ccc(C(=O)CN2C(=O)NC3(CCCCCC3)C2=O)cc1	.	.	.	.	/	.
Cc1c(-c2nsc(NC(=O)c3ccc(Cl)cc3)n2)nnn1-c1ccc(C(C)C)cc1	9.2µM	10µM	/	/	/	/
COc1cccc(CNC(=O)CN2C(=O)N(c3cc(C)ccc3C)S(=O)(=O)c3ccccc32)c1OC	23µM	13µM	/	/	/	/
COc1cccc(-c2cn3ncsc3n2)c1	.	.	/	/	/	/
C/C(=N\NC(=S)Nc1c(C)cccc1C)c1cc2ccccc2o1	2.1µM	3.3µM	.	.	.	.
COc1ccc(CNC(=O)[C@H](CCSC)NC(=O)N2CCn3c2nc2ccccc23)cc1	.	?	.	.	?	.
CCOC(=O)N1CCc2c(sc(NCc3ccc(N(C)C)cc3)c2C(=O)Nc2ccccc2OCC)C1	8.2µM	?	/	/	/	/
COc1ccc(CCNCC(O)COc2cccc(Br)c2)cc1OC (centres undefined)	?	?	-61.2	.	.	.
CCCOc1ccc(CN(CCC#N)C(=S)NC(=O)c2ccccc2)cc1	5.2µM	7.3µM	.	.	?	.
Cc1cc[n+](Cc2ccccc2)c(N)c1	.	.	.	.	.	.
Cc1ccc(NC(=S)N/N=C/c2c(Cl)cccc2Cl)c(C)c1	1.5µM	1.3µM	.	?	?	0.52µM
O=C(Nc1ccncc1)c1ccc2c(c1)OCCO2	?	?	.	.	.	.
O=C(Nc1cccc(Cl)c1)N1CCN(C/C=C/c2ccccc2)CC1	.	?	-51	.	?	.
O=CNc1ccc2c(c1)Cc1cccc(NC=O)c1-2	.	.	.	.	/	.
O=C(NCc1ccc(F)cc1)C1CCN(S(=O)(=O)c2ccc(Br)s2)CC1	.	.	.	.	.	.
COCCN1C(=O)COc2ccccc2C1C(=O)Nc1c(C)cccc1C (centres undefined)	.	.	.	.	/	.
CC1CCC(NC(=O)c2ccc(CSc3nc4ccncc4n3Cc3ccc(F)cc3)cc2)CC1 (centres undefined)	7.3µM	?	/	/	/	/
O=C(CN(c1cccc(C(F)(F)F)c1)S(=O)(=O)c1ccccc1)Nc1cccc(Cl)c1	15µM	16µM	/	/	/	/
COc1ccc(Cl)cc1NS(=O)(=O)c1ccc2c(c1)NC(=O)CC(=O)N2	.	.	/	/	/	/
CCN1CCN(CCCNC(=O)c2cnn(-c3ccc(OC)cc3)c2C2CCN(C(=O)OC(C)(C)C)CC2)CC1	.	.	/	/	/	/
SMILES	DT40 TDP1 no CPT	TDP1 cell CPT	IL1B secr inh	HT1080-NT tox	ELG1 DNA repair	HT1080 IDH1KD tx
Clc1ccc(-c2nc3c4ccccc4ccn3c2CC2CCCCC2)cc1	.	.	.	.	/	.
COc1ccc(OC)c(N(CC(=O)Nc2cccnc2)S(=O)(=O)c2ccc(OC)c(OC)c2)c1	?	?	.	.	?	.
CC1=CC2=NC(=O)/C(=C\c3cc(C)n(-c4ccc(F)cc4)c3C)C(=N)N2O1	?	?	.	.	.	.
COC(=O)c1cc(S(=O)(=O)NCc2ccccc2OC)cn1C	8.2µM	?	.	.	.	.
Cc1cccnc1C(NC(=O)C1CCN(CCCc2ccccc2)CC1)c1ccc(F)cc1 (centres undefined)	23.1µM	?	.	.	/	.
O=C(Oc1c(CN2CCOCC2)cc(Cl)c2cccnc12)c1ccc(F)cc1	5.2µM	4.6µM	.	?	?	?
O=C(NCc1cccnc1)C1C2C=CC(C2)C1C(=O)Nc1cccc(C(F)(F)F)c1 (centres undefined)	.	.	.	.	/	.
COc1ccc(C=NNC(=O)c2ccccc2NS(=O)(=O)c2cccs2)cc1O	.	.	.	.	?	.
O=C(NNC(=S)NC1CCCCC1)c1ccc(Cl)s1	15µM	.	.	.	.	.
C=C[C@@]1(C)C[C@H](OC(=O)CSC(C)(C)CNC(=O)[C@@H](N)C(C)C)[C@@]2(C)C(C)CC[C@@]3(CCC(=O)[C@@H]32)[C@H](C)[C@H]1O (some centres undefined)	0.079µM	0.11µM	/	/	/	/
C=CCn1c(N)c(C(=O)Nc2ccccc2)c2nc3ccccc3nc21	?	.	-61.9	.	?	.
Clc1ccc(-c2nc3ccc(Br)cn3c2Cc2cccc(Cl)c2)cc1	?	?	.	?	/	14.6µM
Cc1ccc(NC(=O)CCOc2ccccc2C)cc1F	?	?	.	.	?	.
CCN(CC)c1ccc(/C=N/O)cc1	.	.	.	.	.	.
CCOC(=O)C1CCCN(c2ncnc3c2cnn3-c2ccc(C)c(Cl)c2)C1 (centres undefined)	.	?	/	/	/	/
N#CC1=C(N)Oc2cc(N)ccc2C1c1cccnc1 (centres undefined)	16.4µM	?	.	.	.	.
COc1ncc2nc(-c3ccccc3)c(=O)n(C)c2n1	.	.	/	/	/	/
COc1ccc(C(=O)NCCN2C(=O)S/C(=C\c3cccnc3)C2=O)c(OC)c1OC	?	?	.	.	?	.
COc1ccc([C@H]2CC(=O)C=C(c3cccc4c3Oc3ccccc3S4)C2)cc1OC	13µM	16µM	.	.	18µM	.
CC(C)Oc1ccc(S(=O)(=O)N2CCOCC2)cc1NC(=O)c1ccc(N2CCCC2=O)cc1	.	.	.	.	.	.
NC(=O)c1ccsc1NC(=O)COC(=O)c1ccc(Cl)c(N)c1	?	?	.	.	12µM	.
CCc1cccc(NC(=O)CN(c2ccc(OC)cc2)S(=O)(=O)c2c(C)n[nH]c2C)c1	.	.	.	.	.	.
